Shiga inhibitor: A qHTS for Small Molecule Inhibitors of Shiga Toxin; inhibition, % at 38.7 µM; Vero cells, Shiga toxin protein synthesis inhibition reporter; AID 2315, 2010; 290,000 tested, 9.2% active; in the data active = inhibition mostly above about 28%, no sharp cut-off; inactive = mostly below about 43%; also: 0% is about no effect
Sm TGR block: qHTS Assay for the Inhibitors of Schistosoma Mansoni Peroxiredoxins; purified TGR, DTNB reduction, TNB absorbance 405 nm; Potency, µM (series often up to 114 µM), inactives show top-dose activity change, negative = inhibition, actives largely listed as inhibitors; 360,000 tested, 3% active; active = well fitted inhibition curve with a large enough effect; inconclusive = small, poorly fitted or top-dose-only effect; inactive = no such curve, though single readings can be large or run the other way; also: potency is read from the fitted curve at half-maximal effect; % is scaled to controls: 0 for no effect and ±100 for the full control effect; nearly all actives have a fitted effect of over 60% in size
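TGR 20 nM + NADPH 100 uM (dispensed conc.), cpd preinc 15 min RT; start with NADPH (500 uM addition) then DTNB (15 mM addition). Kinetic TNB absorbance, 405 nm filter. Four-parameter Hill fit across titration.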
FMDV inh: High Throughput Screening for Foot and Mouth Disease Virus Antivirals; FMDV antiviral cell-based qHTS; Potency, µM (doses to about 57.9 µM), for the others: at the highest dose activity change, negative = inhibition, actives largely listed as inhibitors; 410,000 tested, 1.2% active; AID 1159524, 2015; calls by dose curve; tested in HEK293T cells; also: read-out not given here; potency is read from the fitted curve at half-maximal effect; % is scaled to controls: 0 for no effect and ±100 for the full control effect; nearly all actives have a fitted effect of over 45% in size
Cycloheximide cs: Cycloheximide Counterscreen for Small Molecule Inhibitors of Shiga Toxin; max response, %; 300,000 tested, 12% active; cell reporter, cycloheximide protein synthesis inhibition counterscreen; in the data active = max response mostly above about 13%, no sharp cut-off; inactive = mostly below about 14%; also: read at 38.3 µM for the half of the compounds with a filed dose; 0% is about no effect
* hit, by the source's call; u = inconclusive; x = not tested or not shown. Compounds with a hit are over-represented: about 12% of the library has one in this group of screens.

SMILES	Shiga inhibitor	Sm TGR block	FMDV inh	Cycloheximide cs
COc1ccc(-c2noc(CN(C)Cc3ccccc3)n2)c(OC)c1OC	20.4	-28.9%	30.9%	14.6*
Cc1ccc(S(=O)(=O)N2CCN(C(=O)CN3CCOCC3)C2c2ccccc2)cc1 (stereo not drawn)	10.9	39.8µM*	-12.6%	1.3
O=S(=O)(c1ccc(F)cc1)N1CCN(c2nc(-c3ccccc3)nc3cc(Cl)ccc23)CC1	-3.2	x	x	-1.2
O=C(CN1C(=O)c2ccccc2S1(=O)=O)c1ccc(Cl)cc1Cl	x	x	2µM*	x
CC1=C(C(=O)OC2CCCC2)C(c2ccccc2C(F)(F)F)CC(=O)N1 (stereo not drawn)	x	10.1%	u	x
Cc1cc(C)n(-c2nc(C)c(C)c(=O)n2CC(=O)Nc2ccc(OC(F)(F)F)cc2)n1	x	4.6%	-22.7%	x
CN(C)CCNC(=O)C(=O)NCC(c1cccnc1)N1CCN(c2ccccc2)CC1 (stereo not drawn)	x	-2.0%	-0.7%	x
O=C(c1cnc(N2CCOCC2)c2ccccc12)N1CCN(c2ccc(F)cc2)CC1	x	5.9%	-8.2%	x
CSc1cccc(NC(=S)NC(=O)CCc2ccccc2)c1	22.3	u	16.1%	23.0*
CCC(C)C(=O)Nc1cccc(SC)c1 (stereo not drawn)	56.1	x	x	16.4*
Cc1cc(C)c(S(=O)(=O)/N=C2/C=C(SCC(=O)O)C(=O)c3ccccc32)cc1C	7.7	3.55µM*	-23.7%	4.1
COc1ccc(CNCc2ccc(C(=O)O)s2)cc1	x	-26.1%	16.2%	x
CCOc1ccc(/C=C2\CCc3ccccc3C2=O)cc1	70.7*	20.6%	u	29.9*
Cn1c(SCC(=O)c2ccccc2)nnc1-c1ccncc1	-4.1	-15.0%	8.8%	-2.7
COc1ccc(C)c2sc(NC(=O)c3ccc(S(=O)(=O)N4CCOCC4)cc3)nc12	x	0.9%	-16.7%	x
CN1CCC(=NNC(=O)C(=O)Nc2ccc(F)cc2)CC1	74.1*	5.8%	42.6%	37.8*
NCCc1nnc(SCc2ccccc2F)o1	-5.3	-0.7%	-1.7%	-3.8
Cn1c(SCC(N)=O)nnc1-c1ccccc1	-13.7	0.0%	x	-5.3
Cc1ccc2oc(-c3cccc(NC(=O)C4CCCO4)c3)nc2c1 (stereo not drawn)	75.8*	8.5%	x	41.4*
CCOc1ccccc1CNC(=O)c1ccc(CS(=O)Cc2cccc(Cl)c2)o1 (stereo not drawn)	x	u	4.3%	x
CCOC(=O)c1c(N)sc(=S)c2c1CCC2	-25.6	15.8µM*	-24.7%	16.0
CCc1nn2c(-c3ccco3)ccnc2c1-c1ccccc1	x	19.9%	29.2%	x
CC(C)[C@H](O)CC[C@@H](C)C1CC[C@H]2C3CC=C4C[C@@H](O)CC[C@]4(C)C3CC[C@]12C (stereo partly drawn)	x	x	-9.1%	x
CC(C)(C)c1ccc(C(=O)Nc2ccccc2C(=O)NCCN2CCOCC2)cc1	35.5	-1.8%	28.8%	13.1*
Cc1ccc(-c2nc3ccccc3c(=O)n2-c2cc(C)ccn2)cc1	47.7	-1.0%	23.8%	30.1*
SMILES	Shiga inhibitor	Sm TGR block	FMDV inh	Cycloheximide cs
Cc1ccc(S(=O)(=O)NN2C(=O)/C(=C/c3cccn3C)SC2=S)cc1	-15.1	-12.4%	x	-2.2
O=C(CSc1nnc(-c2ccccc2O)o1)N1CCCCC1	41.6*	3.4%	29.2%	28.3*
CCOC(=O)c1c(-c2ccc(C)cc2C)csc1NC(=O)c1ccccc1Cl	x	-4.4%	-16.3%	x
CCOC(=O)c1ccc(NC(=O)Cn2cc(C(=O)C3CC3)c3ccccc32)cc1	x	12.5%	-6.9%	x
CCNc1oc(/C=C/c2ccc(OCC)cc2)nc1C#N	38.2*	-29.8%	-7.0%	15.7*
COc1ccc(-n2ncc3c(NC(C)C)ncnc32)cc1	68.8	7.2%	0.0%	43.9*
O=C(CSc1ccc(-c2ccc(F)cc2)nn1)NCc1ccco1	14.3	-2.1%	-14.6%	-3.9
O=c1ccc2c(-c3ccccc3)c3ccc(O)cc3oc-2c1	4.5	8.91µM*	-19.9%	-5.0
CCOCC(=O)Nc1cc(C(=O)Nc2ccc(F)cc2)ccc1Cl	32.8*	0.9%	x	28.6*
COc1ccc(-c2cc(C(=O)Oc3ccc(C)c(C)c3)c3ccccc3n2)cc1	x	4.6%	11.2%	x
COC(=O)c1cc(NC(=O)/C=C/c2ccc3c(c2)OCO3)cc(C(=O)OC)c1	-2.4	6.1%	-10.4%	-2.1
O=C(CSc1nnc(-c2ccccc2O)o1)N1CCOCC1	85.7*	-7.0%	21.2%	25.6*
Cc1ccc(SCC(=O)Nc2ccc3oc(-c4cccc(C)c4)nc3c2)cc1	x	-3.9%	14.2%	x
O=C(NC1CCCCC1)C(=O)c1c[nH]c2ccccc12	69.2*	3.6%	44.1%	32.0*
